Laboratory results as given in ChEMBL document CHEMBL1961873, “Compounds: GSK PKIS; Assays: Nanosyn kinase panel” (2012).

Assays:
[1] = target: T1, Aurora kinase A (Homo sapiens) (UniProt O14965); conditions: at 1 µM;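 also: values are mean percent inhibition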
T1 sequence (whole entry): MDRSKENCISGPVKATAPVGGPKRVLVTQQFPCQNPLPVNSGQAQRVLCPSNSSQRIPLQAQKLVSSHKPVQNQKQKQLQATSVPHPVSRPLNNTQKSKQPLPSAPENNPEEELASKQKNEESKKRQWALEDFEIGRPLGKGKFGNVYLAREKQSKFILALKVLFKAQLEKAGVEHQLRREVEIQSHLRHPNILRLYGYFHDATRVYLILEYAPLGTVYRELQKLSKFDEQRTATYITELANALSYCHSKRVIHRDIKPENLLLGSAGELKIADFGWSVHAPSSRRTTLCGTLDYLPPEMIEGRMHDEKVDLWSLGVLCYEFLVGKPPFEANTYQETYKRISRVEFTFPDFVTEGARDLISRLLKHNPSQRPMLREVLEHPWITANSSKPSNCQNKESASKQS

[2] = target: Aurora kinase B (Homo sapiens) (UniProt Q96GD4); conditions: at 0.1 µM
[3] = target: Aurora kinase B (Homo sapiens) (UniProt Q96GD4); conditions: at 1 µM
[4] = target: T2, Aurora kinase C (Homo sapiens) (UniProt Q9UQB9); conditions: at 0.1 µM
T2 sequence (whole entry): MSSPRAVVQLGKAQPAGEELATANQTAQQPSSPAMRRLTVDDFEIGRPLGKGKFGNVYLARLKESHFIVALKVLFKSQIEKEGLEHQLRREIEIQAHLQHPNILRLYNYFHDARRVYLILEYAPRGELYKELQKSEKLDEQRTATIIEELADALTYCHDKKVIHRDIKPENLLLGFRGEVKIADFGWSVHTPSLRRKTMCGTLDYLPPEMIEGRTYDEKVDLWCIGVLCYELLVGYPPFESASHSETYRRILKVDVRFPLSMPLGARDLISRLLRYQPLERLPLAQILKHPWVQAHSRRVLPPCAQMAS

[5] = target: T2, Aurora kinase C (Homo sapiens); conditions: at 1 µM
[6] = target: Serine/threonine-protein kinase 10 (Homo sapiens) (UniProt O94804); conditions: at 0.1 µM
[7] = target: Serine/threonine-protein kinase 10 (Homo sapiens) (UniProt O94804); conditions: at 1 µM
[8] = target: T3, Mitogen-activated protein kinase kinase kinase kinase 2 (Homo sapiens) (UniProt Q12851); conditions: at 0.1 µM
T3 sequence (whole entry): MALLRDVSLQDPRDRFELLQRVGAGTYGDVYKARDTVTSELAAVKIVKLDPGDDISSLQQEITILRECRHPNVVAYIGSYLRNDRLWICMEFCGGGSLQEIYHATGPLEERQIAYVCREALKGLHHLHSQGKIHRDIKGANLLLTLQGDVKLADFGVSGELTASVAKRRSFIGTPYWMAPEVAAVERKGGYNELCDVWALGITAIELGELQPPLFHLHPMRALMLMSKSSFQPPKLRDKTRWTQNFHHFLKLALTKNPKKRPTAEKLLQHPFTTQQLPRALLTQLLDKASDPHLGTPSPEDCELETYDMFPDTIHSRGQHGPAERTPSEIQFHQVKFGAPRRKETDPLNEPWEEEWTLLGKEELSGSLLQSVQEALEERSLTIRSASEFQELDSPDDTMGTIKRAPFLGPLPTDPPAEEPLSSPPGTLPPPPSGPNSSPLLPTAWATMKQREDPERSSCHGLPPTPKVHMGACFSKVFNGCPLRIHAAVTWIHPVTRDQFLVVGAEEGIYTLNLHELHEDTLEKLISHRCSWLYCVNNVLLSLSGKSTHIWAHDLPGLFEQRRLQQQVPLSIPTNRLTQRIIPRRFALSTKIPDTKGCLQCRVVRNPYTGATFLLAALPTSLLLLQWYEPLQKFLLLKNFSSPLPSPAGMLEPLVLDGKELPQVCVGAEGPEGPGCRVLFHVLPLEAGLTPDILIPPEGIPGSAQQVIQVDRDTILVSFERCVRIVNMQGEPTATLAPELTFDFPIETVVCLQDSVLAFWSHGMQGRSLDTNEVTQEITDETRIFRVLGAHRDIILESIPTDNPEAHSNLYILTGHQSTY

[9] = target: T3, Mitogen-activated protein kinase kinase kinase kinase 2 (Homo sapiens); conditions: at 1 µM
[10] = target: Mitogen-activated protein kinase kinase kinase kinase 4 (Homo sapiens) (UniProt O95819); conditions: at 0.1 µM
Sequence of Mitogen-activated protein kinase kinase kinase kinase 4 (Homo sapiens) (O95819 2-1239 limits assumed): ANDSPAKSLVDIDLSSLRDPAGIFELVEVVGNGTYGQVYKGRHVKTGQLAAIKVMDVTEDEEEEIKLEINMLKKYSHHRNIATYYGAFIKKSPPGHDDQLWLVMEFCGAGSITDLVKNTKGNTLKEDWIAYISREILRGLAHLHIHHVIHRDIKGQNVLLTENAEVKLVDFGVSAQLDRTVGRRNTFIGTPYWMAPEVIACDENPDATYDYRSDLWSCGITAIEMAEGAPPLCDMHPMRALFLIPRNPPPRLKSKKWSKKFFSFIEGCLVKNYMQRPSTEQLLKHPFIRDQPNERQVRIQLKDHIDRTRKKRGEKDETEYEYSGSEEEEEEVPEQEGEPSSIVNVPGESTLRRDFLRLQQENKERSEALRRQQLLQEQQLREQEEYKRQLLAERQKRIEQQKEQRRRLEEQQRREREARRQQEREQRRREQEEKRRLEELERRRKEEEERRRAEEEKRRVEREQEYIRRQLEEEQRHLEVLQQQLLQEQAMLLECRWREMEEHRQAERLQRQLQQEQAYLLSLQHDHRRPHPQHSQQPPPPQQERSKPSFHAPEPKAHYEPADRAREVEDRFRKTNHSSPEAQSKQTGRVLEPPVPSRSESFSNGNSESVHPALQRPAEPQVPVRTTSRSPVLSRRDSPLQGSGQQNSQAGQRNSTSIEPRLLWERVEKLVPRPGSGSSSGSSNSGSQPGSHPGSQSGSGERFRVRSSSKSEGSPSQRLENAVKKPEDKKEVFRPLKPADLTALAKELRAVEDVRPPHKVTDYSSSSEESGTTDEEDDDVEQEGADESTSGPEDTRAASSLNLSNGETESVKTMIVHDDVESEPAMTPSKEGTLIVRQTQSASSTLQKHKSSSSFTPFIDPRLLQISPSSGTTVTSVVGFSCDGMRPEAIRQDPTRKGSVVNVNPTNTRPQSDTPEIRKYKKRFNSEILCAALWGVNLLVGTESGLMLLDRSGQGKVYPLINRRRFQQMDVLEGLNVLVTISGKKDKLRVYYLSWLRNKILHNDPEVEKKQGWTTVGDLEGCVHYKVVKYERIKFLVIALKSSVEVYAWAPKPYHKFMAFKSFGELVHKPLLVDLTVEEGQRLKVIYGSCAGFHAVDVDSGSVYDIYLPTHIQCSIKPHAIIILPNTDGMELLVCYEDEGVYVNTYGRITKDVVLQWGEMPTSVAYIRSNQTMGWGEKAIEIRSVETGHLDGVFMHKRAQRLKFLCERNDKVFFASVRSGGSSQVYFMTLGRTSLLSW

Sequence of Aurora kinase B (Homo sapiens) (Q96GD4 whole entry): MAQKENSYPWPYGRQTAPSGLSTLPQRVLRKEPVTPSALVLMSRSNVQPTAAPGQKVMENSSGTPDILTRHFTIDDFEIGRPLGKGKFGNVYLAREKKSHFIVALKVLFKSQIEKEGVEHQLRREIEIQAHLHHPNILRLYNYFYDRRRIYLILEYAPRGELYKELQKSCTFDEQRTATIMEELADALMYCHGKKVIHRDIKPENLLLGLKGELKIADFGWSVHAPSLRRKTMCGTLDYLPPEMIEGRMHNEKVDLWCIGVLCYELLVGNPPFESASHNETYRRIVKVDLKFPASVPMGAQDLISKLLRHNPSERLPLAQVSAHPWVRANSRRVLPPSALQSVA
Sequence of Serine/threonine-protein kinase 10 (Homo sapiens) (O94804 whole entry, looked up): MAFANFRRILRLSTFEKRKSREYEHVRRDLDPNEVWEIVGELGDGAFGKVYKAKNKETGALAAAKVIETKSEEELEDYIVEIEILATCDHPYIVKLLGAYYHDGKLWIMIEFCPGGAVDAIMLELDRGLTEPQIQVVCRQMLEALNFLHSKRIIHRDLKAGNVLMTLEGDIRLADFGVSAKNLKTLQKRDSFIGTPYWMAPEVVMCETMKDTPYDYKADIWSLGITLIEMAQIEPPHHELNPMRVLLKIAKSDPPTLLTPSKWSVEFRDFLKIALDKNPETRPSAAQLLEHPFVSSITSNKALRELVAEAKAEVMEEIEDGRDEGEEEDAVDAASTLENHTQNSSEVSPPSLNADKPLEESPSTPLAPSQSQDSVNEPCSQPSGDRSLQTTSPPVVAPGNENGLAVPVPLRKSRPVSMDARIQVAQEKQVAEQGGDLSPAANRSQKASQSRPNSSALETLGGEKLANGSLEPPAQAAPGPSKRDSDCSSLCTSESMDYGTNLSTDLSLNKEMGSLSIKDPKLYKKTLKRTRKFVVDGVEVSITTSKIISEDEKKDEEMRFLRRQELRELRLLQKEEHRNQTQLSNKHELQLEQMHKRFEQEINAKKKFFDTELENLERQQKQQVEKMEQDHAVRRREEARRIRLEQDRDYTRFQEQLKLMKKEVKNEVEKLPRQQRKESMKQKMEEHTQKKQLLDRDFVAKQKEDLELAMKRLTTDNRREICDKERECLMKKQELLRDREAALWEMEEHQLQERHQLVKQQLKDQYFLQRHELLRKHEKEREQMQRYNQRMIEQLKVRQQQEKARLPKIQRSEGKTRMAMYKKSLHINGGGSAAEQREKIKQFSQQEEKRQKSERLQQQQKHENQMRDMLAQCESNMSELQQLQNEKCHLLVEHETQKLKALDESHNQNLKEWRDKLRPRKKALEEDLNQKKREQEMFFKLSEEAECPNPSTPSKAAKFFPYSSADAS

Compound	inhibition [1] [%]	inhibition [2] [%]	inhibition [3] [%]	inhibition [4] [%]	inhibition [5] [%]	inhibition [6] [%]	inhibition [7] [%]	inhibition [8] [%]	inhibition [9] [%]	inhibition [10] [%]
NS(=O)(=O)c1cccc(Nc2cc(-c3ccc(F)cc3)n[nH]2)c1	8.81	3.89	3.74	0.7	0.46	4.31	16.5	1.41	4.93	16.9
CCn1c(-c2nonc2N)nc2c(C#CC(C)(C)O)nc(OCCNC)cc21	4.63	2.66	5.49	-0.74	3.76	5.14	8.89	0.49	3.15	3.57
Cc1ccc(O)cc1Nc1ccnc2ccc(S(C)(=O)=O)cc12	6.17	2.16	5.99	0.93	-0.69	8.9	36.7	5.18	31	8.02
COc1cc2ncn(-c3cc(OCc4ccccc4S(C)(=O)=O)c(C#N)s3)c2cc1OC	77.2	28.2	73.6	17.7	93.8	35.5	71.7	8.65	41.3	57.5
CCCN1CCCC(c2ccc(Nc3nc(Nc4cc(F)ccc4C(N)=O)c4cc[nH]c4n3)c(OC)c2)C1 (stereo not given)	7.44	-0.78	3.45	-0.09	5.81	7.27	24.8	9.87	48.9	38.3
O=C1Nc2ccc(-c3cccnc3)cc2C1=Cc1cc(Br)c(O)c(Br)c1	88.3	4.87	16	2.6	31.7	3.55	3.51	1.24	2.93	69.3
N#Cc1cccc(Nc2nccc(-c3cnn4ncccc34)n2)c1	74.5	19.3	64	18.5	96.7	5.05	15.8	11	45.8	19.3
Cc1ccc(Nc2ccnc(Nc3cccc(C(N)=O)c3)n2)cc1O	73.4	6.44	42.6	8.25	85.4	7.05	38.9	2.07	8.97	6.53
Nc1ccc(C#Cc2cncnc2Nc2ccc(OCc3cccc(F)c3)c(Cl)c2)cc1	0.03	3.38	1.27	0.25	2.24	5.13	6.55	0.2	1.98	2.07
Nc1nccc(-c2c(-c3ccc(F)cc3)ncn2CCCN2CCOCC2)n1	8.99	2.68	4.99	0.25	-2.92	3.38	7.74	2.02	-0.39	3.81
NS(=O)(=O)c1ccc(N/N=C2\C(=O)Nc3ccc(Cl)cc32)cc1	26.8	3.68	6.25	1.97	5.64	6.82	6.74	0.49	3.26	25.7
Cc1ccc2c(-c3ccnc(Nc4cccc(C(F)(F)F)c4)n3)c(-c3ccccc3)nn2n1	6.06	5.03	7.6	3.89	9.67	8.49	11.5	-0.05	9.38	7.07
CCn1c(-c2nonc2N)nc2ccc(F)cc21	4.08	1.24	7.81	1.48	-2.72	9.56	13.5	1.16	2.01	4.2
NS(=O)(=O)c1ccc(Nc2cc(-c3cccc(O)c3)n[nH]2)cc1	17.2	9.52	19.4	7.83	19.6	6.23	8.5	2.13	10.7	7.82
CN(C)C(=O)O[C@@H]1CN[C@@H](C#Cc2cc3ncnc(Nc4ccc(OCc5cccc(F)c5)c(Cl)c4)c3s2)C1	8.44	2.09	5.86	0.89	14	1.67	6.26	0.47	2.35	2.96
Nc1nccc(C#Cc2cncnc2Nc2ccc(OCc3cccc(F)c3)c(Cl)c2)n1	15.2	5.2	13.2	3.04	10.1	5.76	11.4	1.38	-0.42	6.33
N#Cc1c(NC(=O)c2ccccc2F)sc2c1CCCC2	-2.59	-1.47	0.26	-2	0.91	-0.59	4.2	1.34	2.61	-1.47
COc1cc2ncnc(Nc3ccc4c(cnn4Cc4ccccc4)c3)c2cc1OC	7.82	3.48	15	1.9	23.7	0.29	14.2	1.57	1.51	8.32
OCc1ccc(-c2nc(-c3ccccn3)c(-c3ccc4c(c3)OCO4)[nH]2)cc1	11	6.24	11.7	3.67	12.5	6.01	4.97	1.15	2.87	5.21
